Several values for one entry are separate records, joined by “and”; a condition that tells them apart may be missing. Identical values can stand only once. Results filed as inconclusive are left out. Activity calls are given as the source filed them. Unless noted, the rule behind the calls is not given here.
Legend:
[1] = circadian clock period modulators, cell-based, LOPAC library, luminescence reporter (AID 2774); settings: circadian reporter cells, at 7 µM, actives lie on both sides;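 note: values are relative to mean of DMSO wells on each plate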
[2] = system: Hepatitis C virus NS3 helicase; assay: HCV NS3 helicase inhibitors, primary screen, biochemical, fluorescence polarization, LOPAC1280 library (AID 687035; in the data active = inhibition above about 37%); settings: Purified HCV NS3 helicase, Cy5-dT15 ssDNA binding fluorescence polarization; stronger effect = higher value; concentration not given here
[3] = Cy5 fluorescence quenching or enhancement artefacts, artefact control for HCV NS3 helicase inhibitor project, biochemical, LOPAC1280 (AID 687037); settings: Cy5-DNA-NS3h complex fluorescence interference counterscreen
[4] = phospholipid biosynthesis inhibitors in animal cells, primary screen, cell-based, LOPAC library, screen 4 (AID 1347384); settings: phospholipid biosynthesis inhibition screen, at 10 µM
[5] = hESC survival regulators, cell-based (AID 493140); settings: human embryonic stem cell survival screen; stronger effect = higher value;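 note: cells exposed to compounds for four days before counting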
[6] = growth inhibition of DIPG glioma cells, dose response, cell-based, SU-DIPG-IV, MIPE4.0, CellTiter-Glo, qHTS (AID 1347063; cut-off not given, nearly all actives have AC50 up to about 30 µM;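 note: compound exposure lasted 48 hours before the viability readout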); settings: SU-DIPG-IV viability, CellTiter-Glo ATP luminescence
[7] = viability loss in pontine glioma line – cell-based, SU-DIPG-XXV, MIPE5.0, CellTiter-Glo, qHTS, dose response (AID 1347065; cut-off not given, nearly all actives have AC50 up to about 26 µM;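 note: cells exposed to compound for 48 hours before ATP readout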); settings: CellTiter-Glo ATP luminescence
[8] = SU-DIPG-VI glioma cell viability, MIPE4.0 library, CellTiter-Glo luminescence, qHTS (AID 1347066; cut-off not given, nearly all actives have AC50 up to about 30 µM;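 note: cells exposed to compound for 48 hours before readout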); settings: CellTiter-Glo ATP luminescence
[9] = biological target: Mitogen-activated protein kinase 7 (Homo sapiens) (UniProt Q13164); assay: ERK5 transactivation activators in reporter cells, primary screen, cell-based, HTS (AID 1508626;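 active = luciferase signal above three times the same-plate solvent-only control wells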;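 note: luciferase driven by Gal4-ERK5 fusion binding five Gal4 sites before minimal TATA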); settings: HeLa Gal4-ERK5 transactivation, 18 h, at 5 µM, stronger effect = higher value
[10] = growth inhibition of DIPG glioma cells, dose response, cell-based, SU-DIPG-XIII, MIPE5.0, CellTiter-Glo, qHTS (AID 1347064; cut-off not given, nearly all actives have AC50 up to about 23 µM;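 for AC50: cells exposed to compound for 48 hours before the viability read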); settings: SU-DIPG-XIII viability, CellTiter-Glo ATP luminescence
[11] = JHH-DIPG-1 glioma cell viability, MIPE5.0 library, CellTiter-Glo luminescence, qHTS (AID 1347067; cut-off not given, nearly all actives have AC50 up to about 26 µM;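 note: cells exposed to compound for 48 hours before readout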); settings: JHH-DIPG-1 glioma viability, CellTiter-Glo ATP luminescence
[12] = modifiers of HSF1 nuclear foci, imaging, Selleck Cancer Library (AID 1347162; in the data active = plate-normalised HSF1 focus index below about 0.46); settings: human cells, at 10 µM; SSMD: measured here: HSF1 foci SSMD mean; cell count: measured here: cell number; plate-normalised HSF1 focus index: stronger effect = lower value
[13] = LFS_MB_P medulloblastoma growth inhibition, cell-based, chromothripsis tumors, cisplatin or BGB combos (AID 1671449; in the data active = inhibition above about 80%;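 note: cells exposed for 96 hours; 0% = vehicle DMSO and 100% = killing by high DMSO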); settings: LFS_MB_P medulloblastoma cells
[14] = HDN33 neuroblastoma growth inhibition, cell-based, chromothripsis tumors, cisplatin or BGB combos (AID 1671450; in the data active = inhibition above about 80%;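 note: cells exposed to compound for four days; 0% = vehicle DMSO and 100% = cell killing by high DMSO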); settings: HDN33 neuroblastoma cells, stronger effect = higher value
[15] = ICB984 medulloblastoma cell growth inhibition, synergistic combos for chromothripsis tumors, cisplatin or BGB combos (AID 1671451); settings: ICB984 medulloblastoma cells, drug combinations, stronger effect = higher value;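 note: cells exposed for 96 hours before readout; 0% = vehicle DMSO and 100% = killing by high DMSO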
[16] = HTB85 osteosarcoma cell growth inhibition, synergistic combos for chromothripsis tumors, BGB or cisplatin IC20 combos (AID 1671453; in the data active = inhibition above about 80%;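 note: cells exposed for 96 hours before readout; 0% = vehicle DMSO and 100% = high DMSO killing control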); settings: HTB85 osteosarcoma cells, drug combinations, stronger effect = higher value
[17] = MDA-MB-436 breast carcinoma cell growth inhibition, synergistic combos for chromothripsis tumors, BGB or cisplatin combos (AID 1671458); settings: MDA-MB-436 breast carcinoma growth inhibition, drug combinations, stronger effect = higher value;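 note: cells exposed for 96 hours; 0% = vehicle DMSO and 100% = killing by high DMSO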
[18] = growth inhibition of BT084 medulloblastoma cells, cell-based, ICGC_MB145, cisplatin and BGB IC40 combos (AID 1671461; in the data active = inhibition above about 80%;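 note: cells exposed to drugs for 96 hours; 0% = vehicle DMSO and 100% = high DMSO full killing control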); settings: drug combinations, stronger effect = higher value
[19] = growth inhibition of RCMB18 medulloblastoma cells, cell-based, cisplatin and BGB IC40 combos (AID 1671462; in the data active = inhibition above about 80%;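 note: cells exposed to compound for four days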); settings: stronger effect = higher value
[20] = growth inhibition of CRL1545 osteosarcoma cells, cell-based, cisplatin and BGB IC20 combos (AID 1671464; in the data active = inhibition above about 80%;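 note: cells exposed to compound for 96 hours before readout; 0% = vehicle DMSO and 100% = high DMSO killing control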); settings: stronger effect = higher value
[21] = measured here: with BGB IC20 combination, at 0.5 µM
[22] = measured here: with cisplatin IC20 combination, at 0.5 µM

Chain of Mitogen-activated protein kinase 7 (Homo sapiens) (Q13164 whole entry, looked up, the tested form may be a part): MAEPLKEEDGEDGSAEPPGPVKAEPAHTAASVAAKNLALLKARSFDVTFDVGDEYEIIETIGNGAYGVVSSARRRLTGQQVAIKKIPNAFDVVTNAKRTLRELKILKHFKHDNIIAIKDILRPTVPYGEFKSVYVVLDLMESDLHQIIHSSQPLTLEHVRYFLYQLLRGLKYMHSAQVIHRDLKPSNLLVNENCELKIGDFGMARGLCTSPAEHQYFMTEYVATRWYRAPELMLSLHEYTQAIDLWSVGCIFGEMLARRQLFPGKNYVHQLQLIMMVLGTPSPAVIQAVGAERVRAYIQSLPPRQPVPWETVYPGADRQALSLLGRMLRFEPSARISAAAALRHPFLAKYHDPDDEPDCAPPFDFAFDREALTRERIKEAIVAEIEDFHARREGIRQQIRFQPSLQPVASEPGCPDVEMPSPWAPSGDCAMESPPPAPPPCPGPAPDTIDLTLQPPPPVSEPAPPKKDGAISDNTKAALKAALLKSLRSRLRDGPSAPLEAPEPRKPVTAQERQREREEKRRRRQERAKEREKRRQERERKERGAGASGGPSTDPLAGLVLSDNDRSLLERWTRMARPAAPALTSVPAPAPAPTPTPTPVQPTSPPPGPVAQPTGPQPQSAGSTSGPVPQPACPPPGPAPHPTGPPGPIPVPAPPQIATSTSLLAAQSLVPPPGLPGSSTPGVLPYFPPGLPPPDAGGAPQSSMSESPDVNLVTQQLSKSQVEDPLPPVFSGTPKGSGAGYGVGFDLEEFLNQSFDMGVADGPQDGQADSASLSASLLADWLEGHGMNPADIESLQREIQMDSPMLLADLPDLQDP

Compound: c1cc(CN2CCCCC2)cc(OCCCNc2nc3ccccc3s2)c1
- period change [1]: -0.085 h (inactive)
- inhibition [2]: -2% (inactive)
- fluorescence ratio (interference) [3]: 1 (inactive)
- outcome [4]: inactive

Compound: CC#C[C@]1(O)CC[C@H]2[C@@H]3CCC4=CC(=O)CCC4=C3[C@@H](c3ccc(N(C)C)cc3)C[C@@]21C
- period change [1]: 0.39 h (inactive)
- survival [5]: 27.7 (inactive)
- inhibition [2]: -1% (inactive)
- fluorescence ratio (interference) [3]: 0.9 (inactive)
- AC50 [6]: 0.418 µM (active)
- AC50 [7]: 29.5 µM (active)
- AC50 [8]: 2.96 µM (active)
- outcome [4]: inactive
- luciferase signal [9]: 36 AU (inactive)

Compound: CCOC(=O)c1cnc2c(cnn2CC)c1NN=C(C)C
- period change [1]: 0.065 h (inactive)
- inhibition [2]: -2% (inactive)
- fluorescence ratio (interference) [3]: 1 (inactive)
- outcome [4]: inactive

Compound: OC(CN1CCC(Cc2ccc(F)cc2)CC1)c1ccc(Cl)cc1 (centres undefined)
- inhibition [2]: -3% (inactive)
- fluorescence ratio (interference) [3]: 1 (inactive)
- outcome [6]: inactive
- outcome [8]: inactive
- outcome [4]: inactive

Compound: FC(F)(F)c1ccccc1-n1ccnc1
- period change [1]: -0.115 h (inactive)
- inhibition [2]: 0% (inactive)
- fluorescence ratio (interference) [3]: 1 (inactive)
- outcome [4]: inactive

Compound: C[C@@H](NCCCc1cccc(C(F)(F)F)c1)c1cccc2ccccc12
- outcome [6]: inactive
- AC50 [10]: 18.6 µM (active)
- AC50 [7]: 14.8 µM (active)
- outcome [8]: inactive
- AC50 [11]: 16.6 µM (active)

Compound: CS(=O)(=O)CCNCc1ccc(-c2ccc3ncnc(Nc4ccc(OCc5cccc(F)c5)c(Cl)c4)c3c2)o1
- AC50 [6]: 11.8 µM (active)
- AC50 [10]: 18.6 µM (active)
- AC50 [7]: 13.2 µM (active)
- AC50 [8]: 16.6 µM (active)
- AC50 [11]: 20.9 µM (active)

Compound: CNCCC(Oc1ccccc1OC)c1ccccc1 (centres undefined)
- period change [1]: -0.31 h (inactive)
- survival [5]: 0.917 (inactive)
- inhibition [2]: -6% (inactive)
- fluorescence ratio (interference) [3]: 0.9 (inactive)
- outcome [4]: inactive

Compound: CSCC[C@H](NC(=O)[C@H](Cc1c[nH]c2ccccc12)NC(=O)CCNC(=O)OC(C)(C)C)C(=O)N[C@@H](CC(=O)O)C(=O)N[C@@H](Cc1ccccc1)C(N)=O
- outcome [6]: inactive
- outcome [10]: inactive
- outcome [7]: inactive
- outcome [8]: inactive
- outcome [11]: inactive

Compound: CC(=O)[C@H]1CC[C@H]2[C@@H]3CC=C4C[C@@H](O)CC[C@]4(C)[C@H]3CC[C@]12C
- survival [5]: 9.33 (inactive)
- outcome [6]: inactive
- outcome [10]: inactive
- outcome [8]: inactive
- outcome [11]: inactive
- luciferase signal [9]: 44 AU (inactive)

Compound: CCCCCOC(=O)Nc1nc(=O)n([C@@H]2O[C@H](C)[C@@H](O)[C@H]2O)cc1F
- outcome [6]: inactive
- outcome [10]: inactive
- outcome [8]: inactive
- outcome [11]: inactive
- SSMD [12]: 2.2
- cell count [12]: 7640
- plate-normalised HSF1 focus index [12]: 1.08 (inactive)
- inhibition ([13]; at 0.5 µM, stronger effect = higher value): 1.4% (inactive) and -21.9% (inactive)
- inhibition ([13]; measured here: combination with BGB IC20, at 0.005 µM): -14.6% and -21.7%
- inhibition ([13]; measured here: combination with BGB IC40, at 0.005 µM): -20.4% and -20.9%
- inhibition ([13]; measured here: combination with BGB IC40, at 0.05 µM): -19.6% and -29%
- inhibition ([13]; measured here: combination with cisplatin, at 0.5 µM, stronger effect = higher value): -27.7% and -33.8%
- inhibition ([13]; measured here: combination with cisplatin, at 5 µM, stronger effect = higher value): -25.5% and -51.4%
- inhibition ([14]; BGB combo, at 5 µM): -43.4% and -24%
- inhibition ([14]; at 0.5 µM): -46.5% (inactive) and -7.86% (inactive)
- inhibition ([14]; cisplatin combo, at 5 µM): -42.6% and -1.99%
- inhibition [14, 21]: -56.7% and -7.65%
- inhibition [14, 22]: -38% and 1.73%
- inhibition ([14]; single agent, at 5 µM): -49.4% and -2.05%
- inhibition ([15]; BGB IC20 combo, at 0.005 µM): 4.24% and 4.65%
- inhibition ([15]; BGB IC40 combo, at 0.005 µM): -24.4% and -11%
- inhibition ([15]; BGB IC40 combo, at 0.05 µM): -29.4% and -22.1%
- inhibition ([15]; at 0.5 µM): -39.5% (inactive) and -17.6% (inactive)
- inhibition ([15]; cisplatin combo, at 0.05 µM): -33% and -26.5%
- inhibition ([15]; cisplatin combo, at 0.5 µM): -46.4% and -4.14%
- inhibition ([15]; cisplatin combo, at 5 µM): -48.1% and -27.4%
- inhibition ([15]; measured here: 5 uM single agent, at 5 µM): -17.2% and -23.5%
- inhibition ([16]; at 0.5 µM): -24.5% (inactive) and -10.3% (inactive)
- inhibition ([16]; measured here: with BGB IC20, at 0.5 µM): -20% and -11.5%
- inhibition ([16]; measured here: with BGB IC20, at 5 µM): -100% and -18.6%
- inhibition ([16]; measured here: with cisplatin IC20, at 0.5 µM): -35.2% and -21.3%
- inhibition ([16]; measured here: with cisplatin IC20, at 5 µM): -30% and -33.3%
- inhibition ([16]; single agent, at 5 µM): -21% and -4.05%
- inhibition ([17]; at 0.5 µM): -36.5% (inactive) and -2.12% (inactive)
- inhibition ([17]; measured here: BGB combination, at 0.5 µM): -31.4% and -6.87%
- inhibition ([17]; measured here: BGB combination, at 5 µM): -29.8% and -7.46%
- inhibition ([17]; measured here: cisplatin combination, at 0.5 µM): -50.7% and -2.06%
- inhibition ([17]; measured here: cisplatin combination, at 5 µM): -40.9% and -28%
- inhibition ([18]; at 0.5 µM): -20.5% (inactive) and -7.04% (inactive)
- inhibition ([18]; cisplatin combination, at 0.5 µM): -5.51% and -26.5%
- inhibition ([18]; cisplatin combination, at 5 µM): -19.4% and -8.1%
- inhibition ([18]; measured here: BGB IC40 combination 0.05 uM, at 0.05 µM): -7.71% and -17.1%
- inhibition ([18]; single agent, at 5 µM): -28.9% and -3.19%
- inhibition ([19]; at 0.5 µM): -0.93% (inactive) and -5.48% (inactive)
- inhibition ([19]; cisplatin combo, at 5 µM): -35.1% and -36.1%
- inhibition ([19]; measured here: BGB IC40 combination, at 0.05 µM): -29.7% and -0.207%
- inhibition ([19]; measured here: combination with cisplatin, at 0.5 µM): -33.1% and 15.5%
- inhibition ([19]; single agent, at 5 µM): -11.2% and -19.2%
- inhibition ([20]; at 0.5 µM): -52.6% (inactive) and -13.7% (inactive)
- inhibition [20, 21]: -42.3% and -20.5%
- inhibition [20, 22]: -61.3% and -12%
- inhibition ([20]; single agent, at 0.05 µM): -66.9% and -17.4%
- inhibition ([20]; single agent, at 5 µM): -52.4% and -6.48%

Compound: CCN[C@H]1C[C@H](C)S(=O)(=O)c2sc(S(N)(=O)=O)cc21
- survival [5]: 14.7 (inactive)
- outcome [6]: inactive
- outcome [10]: inactive
- outcome [7]: inactive
- outcome [8]: inactive
- outcome [11]: inactive
- SSMD [12]: 2.68
- cell count [12]: 6990
- plate-normalised HSF1 focus index [12]: 1.14 (inactive)

Source: PubChem BioAssay
